Measured values: the supplement of paper PMC6555819

system: VDR:RXRa (NR concentration 270 nM, RXRa partner concentration 90 nM); test: PBM binding z-score (relative to random genomic background probes); higher = stronger binding; sequences stand for … in GC…GCGATTGACAGCGTAGAATGAAGG
Protocol: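 Protein-binding microarray (Agilent 4x180K custom design, double-stranded 60-nt probes: 5' GC cap, 34-nt variable region, 24-nt constant primer region; full probe sequence given). Purified or IVT nuclear receptor:RXRα heterodimers (3:1 NR:RXRα, mostly 270:90 nM) or homodimers were incubated for 1 h in PBS with 2% milk and no ligand, then detected with Alexa488 antibodies. Fluorescence from o1-orientation probes (~5 replicates averaged) was converted to z-scores against 500 random hg19 background probes. Variable regions are seed direct-repeat (DR0–DR5) sites, all their single-nucleotide variants and half-site ablations.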

| Sequence | PBM binding z-score |
| --- | --- |
| CCAGCTAGGTCAATGGTCAGCTAAAGCAGCTCGC | 1 |
| CCTCGGAGGACAAGAGGAGGTCAGAGCTGCCAGA | 1.48 |
| AGAACGAGGGCACGCTGAGTTGATTGCAGAGTAG | 2.04 |
| CGTCCAAGGTCAGGGTCAGTGAAAGAGACTCGAA | 3.92 |
| AGACTGAGGTTATTAAGATCAGGGAATTGCGGTC | 2.39 |
| ATATGTAGGTTACATCCGGGTCATTCACGCTATG | 4.35 |
| GCTATTAGTTGAAAGCGCAACCGAATGATTCTCG | -0.272 |
| CCAACTGGGGCAGAAAGGTTACCATACCATCCGG | 0.976 |
| CCTATTAGTTGACCATAAGGGCAACCCAAGCTCG | 0.972 |
| TCTCGGAGGCCACGAAGGTCAGAGCTTTCCAGAG | 3.69 |
| CCTTACGGGTCACTGACAGGTTATAGCATTTGGA | 3.8 |
| TTACCAACGTGAGCTGAGGTCGTTGATCCAACTC | 1.21 |
| ATATGTAGGTTATTGGGTCATTCAGTTTGCGCAT | 4.55 |
| TCTCGGAGGACACAAAAGGTCAGAGCTCGACATC | 3.17 |
| ATCTCTAGGTAATGTTCAGTGAAAGATCGATAGA | 0.188 |
| TCTATTAGTTGATTAGGGCAACCCAAACAGCGGA | 0.694 |
| CAAACTAGGTCACGAAAGGCCAAAGTCGAATGAC | 4.15 |
| GCTATTAGTTGAAAAGGCAACCGAATGATTCTCG | -0.31 |
| TCATCTAGGTAAACAGGTGAAAGTCCGTAAGTTA | 0.914 |
| CCAGACAGGTGAGAAGGTAACTCTGCCTCGATTA | -0.12 |

| Sequence | PBM binding z-score |
| --- | --- |
| TCGATTAGTTGATTAGGGCAACCGAAACAGCGGA | 0.219 |
| CGTCCAAGGTCAGAAGGTCAGTGAAAGCGACGTG | 4.14 |
| AGAATGAGCTTACCAAAGATCAGGGAAACGCTTG | -0.591 |
| CCCTACGGGTCACGAGGTTATAGCACGACGAGCG | 5.13 |
| TGAATGAGGTTAAAGATCATGGAACGTGGCGTCG | 2.05 |
| TCTTGTAGATCAACCGGAGGTTAAGAAAGATCGA | 0.672 |
| ATACCAAGGTGATCGTGAGGTCGATGATACTAAC | 1.9 |
| TCGAGTAGGTTAGTCGGGGAATTCAGCCAACATA | -0.318 |
| CCGAGTAGGTTAAGGGGCATTCAGGCAACGGTGA | 0.877 |
| ACTAGATGGTCAGCTGAGGTCACACACAATTCGG | 4.7 |
| TAGGCTAGGTCATGCGGGCCAGTATAGTGTCGGC | 2.63 |
| GCTCGGAGGAGAAGGTCAGAGCTTTGTCCGTAGA | 0.324 |
| TTACCAAGGTGAAAGTTCGTTGATGCACGCCTTG | 2.12 |
| GATACAGGGTCAGCTAGAGACCAGAGTATGGAAA | 2.23 |
| ATCTCTAGGTAAAGATAGTTGAGTGAATGCAAAT | 0.375 |
| CCTACTGGGCCACGAAAGGACATTGATTCAGTGA | -0.289 |
| CGTCATAGTTCAACTAAGGTAACGTAAAGCACGC | 2.59 |
| CCTTACGGGCCACTGACAGGTTATAGCATTTGGA | -0.202 |
| CCTTACGGGTCACTCCAGGTTAGAGCATCGGAGT | 3.65 |
| CCGAGTAGGTTATGGGGCATTTAGGCAACGGTGA | -0.0639 |
